For 40 sequences, ETS1 binding intensity and RUNX1 binding intensity results are on record in the supplement of paper PMC10681739.
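Throughout, for RUNX1 binding intensity (PBM fluorescence) in presence of ETS1, normalised to RUNX1-only experiment: Full-length recombinant human ETS1 or RUNX1 bound to double-stranded 36-bp genomic probes on microarrays, detected by protein-specific primary antibody and Alexa488 secondary, spot fluorescence as median of four replicate spots.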
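Throughout, for RUNX1 binding intensity (PBM fluorescence), RUNX1 alone: Full-length recombinant human RUNX1 bound to double-stranded 36-bp genomic probes on a high-density microarray, scored as Alexa488 fluorescence per spot via anti-RUNX1 antibody, median of four replicate spots.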

The first assay deals with T1, ETS1 (UniProt P14921).
T1 sequence: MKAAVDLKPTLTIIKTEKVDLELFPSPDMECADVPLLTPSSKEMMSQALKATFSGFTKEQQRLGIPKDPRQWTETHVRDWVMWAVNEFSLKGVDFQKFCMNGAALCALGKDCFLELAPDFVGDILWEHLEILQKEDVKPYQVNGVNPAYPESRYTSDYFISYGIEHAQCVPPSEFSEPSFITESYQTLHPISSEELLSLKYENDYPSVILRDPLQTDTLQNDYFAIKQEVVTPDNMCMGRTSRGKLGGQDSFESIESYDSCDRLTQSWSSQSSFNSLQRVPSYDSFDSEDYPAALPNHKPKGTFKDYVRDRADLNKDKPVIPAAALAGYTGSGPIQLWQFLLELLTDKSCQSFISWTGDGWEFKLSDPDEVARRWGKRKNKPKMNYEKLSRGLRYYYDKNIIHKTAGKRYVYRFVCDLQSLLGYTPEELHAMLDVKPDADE
Briefly: ETS1 binding intensity (PBM fluorescence), ETS1 alone (arbitrary fluorescence units); higher = stronger binding. Particulars: ETS1 concentration 1 nM; RUNX1 concentration 0 nM.
CCTCTCAACAGCATTTCCTGGTGGTCAGATATCTGA came in with an ETS1 binding intensity of 580. Consider CTTACAGATAAGGAAACTGAGGTTAAAATGTAGGGG, for which the ETS1 binding intensity came to 681. The same measure, in the same setting: the value for GGAGGAAGAGAGGAAACGGGGGCGGCCGCAGCTTCT was 836; that for AGCACGTCCCCCTTCTTCCTCCCGCAGAGGGCCTGC was 454. GGGCAGGTGCGGATGCCGAGGAGAGTGGTCACCTCG returned an ETS1 binding intensity of 449. GAACATGGTCTCCGCTTCCGCCGCAACCTCGGCCTT showed an ETS1 binding intensity of 525. Still for that read-out and setting: the value for ATGCGAGTCTGCTTCCTGCCACAAATCACAATTTGA was 665; that for CCAGGGGCACACCGGAACCCACACCTGAAATCACAG was 647. Regarding CCAGAAAGCTCCTCCTTCCGCCACAACACGATCACT, the ETS1 binding intensity turned out to be 538. Sequence TTCAACAGGATATTGCTTTGTTACCACAGGCCCTTT returned an ETS1 binding intensity of 1590.

As for CCGGGAGGGACGGAGGATGTGTGGTTCTGTCTCCTT, the ETS1 binding intensity worked out at 673. GCTCGCGTCATCCTGCAGCGCCGACACCACAGACAC had an ETS1 binding intensity of 501.

The sequence GGAACGGAGGCGGAAGGGGCCCTGCGGCGACGACGT showed an ETS1 binding intensity of 679. As to CCTGAGCGCCCGGAAGGAAGGCTGTGGTAGGTTGTC, the ETS1 binding intensity was determined as 1270.

As to TCCTAGCCATTTCCTATCCACCCTGTGGCTAATTTG, the ETS1 binding intensity came out at 437. AGCTCCAGGAAGAGGGCCTGAAAACCAAACGGGGGA: the ETS1 binding intensity was determined as 408. Regarding GAAGTGATGTTAGACGGATGTGGGTGGTGCCTCCGG, the ETS1 binding intensity came out at 1620.

CGAGCTCGCAAGAGGAAACCGCGGCGCGGAGGCAGC returned an ETS1 binding intensity of 681.

Another assay has as its target RUNX1 (UniProt Q01196). The assay can be described thus: RUNX1 binding intensity (PBM fluorescence), RUNX1 alone (arbitrary fluorescence units); higher = stronger binding. The note with it: RUNX1 concentration 2 nM; ETS1 concentration 0 nM. The protocol:
(§1)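 Cooperative gcPBM on 36-bp genomic probes with neighbouring ETS1 and RUNX1 sites. Recombinant human RUNX1 (2 nM) was incubated alone or with ETS1 (25 nM) and detected with anti-RUNX1 antibody plus Alexa488 secondary. Values are medians over 4 replicate spots; the RUNX1+ETS1 data were normalised to the RUNX1-only data. The probes sit in constant array flanks that are not printed.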
For GCACCGTACCCGGAACTGCTCCCTCCCGCAGGCGCA, the RUNX1 binding intensity came to 930. Sequence GCCCAGTTCTCGCATCCGGTCTGCGGCGCGCTCGGG yielded an RUNX1 binding intensity of 828. Consider GAAGCGCTGGGCGGAAGTGGCTGTGGCTTTGCCCTT, for which the RUNX1 binding intensity was 735. As to AACAAACCGGATGGGGTTCCCACCCGCAATCTTGTC, the RUNX1 binding intensity stood at 830. In turn, ACCCAGGAGGCGGAAGTTGTGGTGAGCCGAGATCGC displayed an RUNX1 binding intensity of 862. For CTAAACCGGAAGCCGCCCCTCTGACCGCTCTAAAAC, the RUNX1 binding intensity is 1070. The sequence GGCTGTGCTTCAGGATGTGGTAATGCTTGGGAGGCG showed an RUNX1 binding intensity of 780.

CACCTCAGCTTCCTGTGTAGCTGGGACCACAGGCAT displayed an RUNX1 binding intensity of 827. TGAGCACTGAGCACTTCCTGTGGCTTCTGAAGCTCC yielded an RUNX1 binding intensity of 797. For the sequence AGCGCCCCATCCCGCGGATGTGGTAAAGCTTCGCGC, the RUNX1 binding intensity amounted to 788. Same read-out and setting: the result for GGCCAACGAGAGCGCTTCCGGCCGCAGCCACGGCGG reads 735; that for TTGGTCAGGATGTGGCTGAAGAAGCCACAAGAAAAA, 769.

Another assay concerns the target T1, ETS1. The assay can be described thus: ETS1 binding intensity (PBM fluorescence) in presence of RUNX1, normalised to ETS1-only experiment (arbitrary fluorescence units); higher = stronger binding. The note with it: ETS1 concentration 1 nM; RUNX1 concentration 25 nM.
For GCACCGTACCCGGAACTGCTCCCTCCCGCAGGCGCA, the ETS1 binding intensity is 540. For the sequence CTCACAACTCGCGTCCGGCGGAGACCACAATTCCCG, the ETS1 binding intensity is 530. On to CTCCACCGGATGCAGCAATGAAGGCCGCAGGAATGG, for which the ETS1 binding intensity is 3990.

Regarding GTAAAAGAGGAAGTAACACCTCCTTGCGGTTGAGAC, the ETS1 binding intensity was 6840. Take GCCAGGGCAGGAAGTTGCTAACCGCCCCAGAGCAGG: the ETS1 binding intensity amounted to 4850.

In the case of GCCCAGTTCTCGCATCCGGTCTGCGGCGCGCTCGGG, the ETS1 binding intensity came out at 5020. Take GAAGCGCTGGGCGGAAGTGGCTGTGGCTTTGCCCTT: the ETS1 binding intensity stood at 14300. AACAAACCGGATGGGGTTCCCACCCGCAATCTTGTC: the ETS1 binding intensity was 4570.

ACCCAGGAGGCGGAAGTTGTGGTGAGCCGAGATCGC: the ETS1 binding intensity was 11600. With CTAAACCGGAAGCCGCCCCTCTGACCGCTCTAAAAC, the ETS1 binding intensity was found to be 5990. As for GGCTGTGCTTCAGGATGTGGTAATGCTTGGGAGGCG, the ETS1 binding intensity was 4180. As for CACCTCAGCTTCCTGTGTAGCTGGGACCACAGGCAT, the ETS1 binding intensity amounted to 888. For TGAGCACTGAGCACTTCCTGTGGCTTCTGAAGCTCC, the ETS1 binding intensity amounted to 2040. The same measure, in the same setting: the result for TGCACCCGCCACTTCCGCATCGAACCGCCGCTTCAA reads 1140; that for AGCGCCCCATCCCGCGGATGTGGTAAAGCTTCGCGC, 4400; that for CATGGTTGTTATTTCCTCACCACAATATGTGACATT, 463. For CAGTCAAGAGGAAATTATAAACCACTGCCTCTTTGA, the ETS1 binding intensity was 744. For the sequence TTTTATCCTTCCTTTTTTGTTCTTTGTGGTGGAGGT, the ETS1 binding intensity turned out to be 521. On to TGCCGGGCCCCGGATGTCACCGCAGCCGCCATCTTA, for which the ETS1 binding intensity amounted to 6730. The same measure, in the same setting: the value for GGCCAACGAGAGCGCTTCCGGCCGCAGCCACGGCGG was 3000. In the case of TCCCCCACTTCCTGGCAGCAGCAGTGTGGTGAGGAG, the ETS1 binding intensity worked out at 996. Consider TTGGTCAGGATGTGGCTGAAGAAGCCACAAGAAAAA, for which the ETS1 binding intensity came to 943.

The target in a further assay is RUNX1 (UniProt Q01196). Briefly: RUNX1 binding intensity (PBM fluorescence) in presence of ETS1, normalised to RUNX1-only experiment (arbitrary fluorescence units); higher = stronger binding. Particulars: RUNX1 concentration 2 nM; ETS1 concentration 25 nM. How it is done: as §1
Sequence of RUNX1 (Q01196 whole entry): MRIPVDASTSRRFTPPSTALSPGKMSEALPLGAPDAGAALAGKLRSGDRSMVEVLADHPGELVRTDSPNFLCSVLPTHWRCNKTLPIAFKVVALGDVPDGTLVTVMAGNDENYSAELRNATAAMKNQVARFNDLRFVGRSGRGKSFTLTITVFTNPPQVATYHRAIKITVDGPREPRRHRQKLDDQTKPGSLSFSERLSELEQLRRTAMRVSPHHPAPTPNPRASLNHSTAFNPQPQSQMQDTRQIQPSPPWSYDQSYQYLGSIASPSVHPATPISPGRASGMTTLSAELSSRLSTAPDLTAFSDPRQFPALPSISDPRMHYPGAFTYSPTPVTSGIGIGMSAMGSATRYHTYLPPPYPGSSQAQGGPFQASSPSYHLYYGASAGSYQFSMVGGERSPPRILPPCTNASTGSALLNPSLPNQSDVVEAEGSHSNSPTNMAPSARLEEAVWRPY
With GCACCGTACCCGGAACTGCTCCCTCCCGCAGGCGCA, the RUNX1 binding intensity amounted to 950. As for CTCACAACTCGCGTCCGGCGGAGACCACAATTCCCG, the RUNX1 binding intensity was determined as 1230. For the sequence CTCCACCGGATGCAGCAATGAAGGCCGCAGGAATGG, the RUNX1 binding intensity was 1130.

As to GTAAAAGAGGAAGTAACACCTCCTTGCGGTTGAGAC, the RUNX1 binding intensity turned out to be 3280. On to GCCAGGGCAGGAAGTTGCTAACCGCCCCAGAGCAGG, for which the RUNX1 binding intensity was 1460. The same measure, in the same setting: the result for GCCCAGTTCTCGCATCCGGTCTGCGGCGCGCTCGGG reads 1840; that for GAAGCGCTGGGCGGAAGTGGCTGTGGCTTTGCCCTT, 1620; that for AACAAACCGGATGGGGTTCCCACCCGCAATCTTGTC, 1970. With ACCCAGGAGGCGGAAGTTGTGGTGAGCCGAGATCGC, the RUNX1 binding intensity worked out at 3150.

For the sequence CTAAACCGGAAGCCGCCCCTCTGACCGCTCTAAAAC, the RUNX1 binding intensity is 2010. With GGCTGTGCTTCAGGATGTGGTAATGCTTGGGAGGCG, the RUNX1 binding intensity stood at 1360. Take CACCTCAGCTTCCTGTGTAGCTGGGACCACAGGCAT: the RUNX1 binding intensity was 1560. The same measure, in the same setting: the value for TGAGCACTGAGCACTTCCTGTGGCTTCTGAAGCTCC was 1310; that for TGCACCCGCCACTTCCGCATCGAACCGCCGCTTCAA was 3470. On the same count and under the same terms, the result for AGCGCCCCATCCCGCGGATGTGGTAAAGCTTCGCGC reads 1570. In the case of CATGGTTGTTATTTCCTCACCACAATATGTGACATT, the RUNX1 binding intensity stood at 1300. As for CAGTCAAGAGGAAATTATAAACCACTGCCTCTTTGA, the RUNX1 binding intensity was determined as 909. Consider TTTTATCCTTCCTTTTTTGTTCTTTGTGGTGGAGGT, for which the RUNX1 binding intensity was found to be 2040. Regarding TGCCGGGCCCCGGATGTCACCGCAGCCGCCATCTTA, the RUNX1 binding intensity came to 1990.

Take GGCCAACGAGAGCGCTTCCGGCCGCAGCCACGGCGG: the RUNX1 binding intensity stood at 1420. For the sequence TCCCCCACTTCCTGGCAGCAGCAGTGTGGTGAGGAG, the RUNX1 binding intensity came to 2160. The same measure, in the same setting: the result for TTGGTCAGGATGTGGCTGAAGAAGCCACAAGAAAAA reads 1130.
